# Measured values reported in PubChem BioAssay (Tox21).
# Results filed as inconclusive are left out. Entries that show only a call come without a potency. Some compounds were tested as several samples or in several runs, with calls that do not always agree. The source made the active and inactive calls. Unless noted, calls follow the shape of the dose curve; as a rule, active = well fitted curve in the direction sought with a large enough effect in the repeat runs; inconclusive = weak or mixed curves; inactive = no such curve, though single readings can be large; an effect the other way counts as inactive or inconclusive.
# System: not listed separately
# Assay: qHTS assay to identify small molecule agonists of the estrogen receptor beta (ER-beta) signaling pathway - cell viability counter screen (AID 1259380); also: nearly all actives have a fitted effect of over 30% in size; also: potency is read from the fitted curve at half-maximal effect
# Conditions: ER-beta-bla HEK293T viability, CellTiter-Glo luminescence, 16 h; series mostly up to 92.4 µM
# Procedure, shortened: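 ER-beta-UAS-bla HEK293T cells in medium with 2% charcoal-stripped FBS were preincubated 6 hr at 37C, dosed with compound in DMSO for 16 hr, then after the bla read, CellTiter-Glo was added for 30 min at room temperature; luminescence recorded.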
row,Structure (SMILES),Potency
1,ClCCOCCCl,inactive
2,CN(C)C(=O)Nc1cccc(C(F)(F)F)c1,inactive
3,CN(C)C(=O)C(c1ccccc1)c1ccccc1,inactive
4,Nc1ccc(N)cc1,inactive
5,O=S(=O)(O)OOS(=O)(=O)O,inactive
6,CC12CC1(C)C(=O)N(c1cc(Cl)cc(Cl)c1)C2=O (stereo unspecified),inactive
7,OCCCCO,inactive
8,COC(=O)Nc1cccc(OC(=O)Nc2cccc(C)c2)c1,inactive
9,N#Cc1cccc(C#N)c1,inactive
10,Nc1cc(Cl)cc(Cl)c1,inactive
11,CC(C)c1cccc(C(C)C)c1O,inactive
12,COP(=S)(OC)Oc1ccc(SC)c(C)c1,inactive
13,O=C(O)c1cc(Oc2ccc(C(F)(F)F)cc2Cl)ccc1[N+](=O)[O-],inactive
14,CSc1nnc(C(C)(C)C)c(=O)n1N,inactive
15,COc1cc(-c2ccc(N)c(OC)c2)ccc1N,14.7 µM (active)
16,O=C/C=C/c1ccccc1,inactive

row,Structure (SMILES),Potency
1,CCCCCCCCCCCCCCCCCC(=O)O,inactive
2,CC(=O)/C=C/c1ccccc1,inactive
3,Cc1ccccc1N,inactive
4,CN1C(=O)CCS(=O)(=O)C1c1ccc(Cl)cc1 (stereo unspecified),inactive
5,Cl[C@H]1OCCO[C@@H]1Cl,inactive
6,C[C@H]1C(=O)O[C@@H]2CCN3CC=C(COC(=O)[C@](C)(O)[C@]1(C)O)[C@H]23,inactive
7,[N-]=[N+]=CC(=O)OC[C@H](N)C(=O)O,inactive
8,Cc1ccc(N=C=O)cc1N=C=O,34.3 µM (active) and inactive
9,COC(C)(C)CCCC(C)C/C=C/C(C)=C/C(=O)OC(C)C (stereo unspecified),inactive
10,CCOP(=S)(OCC)Oc1ccc([N+](=O)[O-])cc1,inactive
11,c1ccc2c(c1)CCCC2,inactive
12,CNC(=O)Oc1cccc2ccccc12,inactive
13,Cc1ccc(N)cc1,inactive
14,CN(C)NC(=O)CCC(=O)O,inactive
15,O=[N+]([O-])c1cc([As](=O)(O)O)ccc1O,inactive

# Biological target: Androgen receptor (Homo sapiens) (UniProt P10275)
# Sequence (P10275 whole entry, looked up): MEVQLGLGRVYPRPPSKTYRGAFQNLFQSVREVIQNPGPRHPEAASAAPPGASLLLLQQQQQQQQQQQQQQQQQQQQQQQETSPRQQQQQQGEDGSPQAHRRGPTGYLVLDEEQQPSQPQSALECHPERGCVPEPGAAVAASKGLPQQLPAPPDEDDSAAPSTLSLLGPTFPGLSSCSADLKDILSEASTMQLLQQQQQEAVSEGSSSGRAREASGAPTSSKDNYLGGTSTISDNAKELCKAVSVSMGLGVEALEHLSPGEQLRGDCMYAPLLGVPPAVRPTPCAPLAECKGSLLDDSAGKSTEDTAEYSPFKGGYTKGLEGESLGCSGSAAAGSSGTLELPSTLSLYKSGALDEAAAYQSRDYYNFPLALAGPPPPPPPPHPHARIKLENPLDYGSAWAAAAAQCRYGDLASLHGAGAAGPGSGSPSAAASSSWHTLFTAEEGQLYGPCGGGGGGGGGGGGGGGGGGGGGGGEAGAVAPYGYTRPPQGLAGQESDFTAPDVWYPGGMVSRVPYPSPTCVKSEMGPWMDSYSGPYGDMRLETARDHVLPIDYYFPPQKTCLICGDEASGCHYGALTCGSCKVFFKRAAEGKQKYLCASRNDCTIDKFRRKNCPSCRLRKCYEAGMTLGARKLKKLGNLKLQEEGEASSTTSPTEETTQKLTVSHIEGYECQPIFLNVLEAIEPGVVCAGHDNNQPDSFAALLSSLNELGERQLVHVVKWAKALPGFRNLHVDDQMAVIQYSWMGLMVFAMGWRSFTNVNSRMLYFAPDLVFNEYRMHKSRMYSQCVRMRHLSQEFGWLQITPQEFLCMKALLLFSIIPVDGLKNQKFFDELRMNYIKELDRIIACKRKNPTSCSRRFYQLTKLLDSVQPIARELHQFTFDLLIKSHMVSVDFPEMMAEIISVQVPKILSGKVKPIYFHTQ
# Assay: qHTS assay to identify small molecule agonists of the androgen receptor (AR) signaling pathway in the presence of an antagonist (AID 1259381; calls by dose curve; also: nearly all actives have a fitted effect of over 15% in size)
# Conditions: MDA-kb2 MMTV-luciferase, AR agonist + nilutamide, 16 h; series mostly up to 92.4 µM
# Procedure, shortened: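 MDA-kb2 human breast carcinoma cells carrying an MMTV-luciferase reporter (AR- and GR-responsive) were treated with compounds at 15 concentrations plus 3.0uM final nilutamide for 16hr at 37C without CO2; luminescence was read after ONE-Glo addition.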
row,Structure (SMILES),outcome
1,CC12CC1(C)C(=O)N(c1cc(Cl)cc(Cl)c1)C2=O (stereo unspecified),inactive
2,CC(C)c1cccc(C(C)C)c1O,inactive
3,COC(C)(C)CCCC(C)C/C=C/C(C)=C/C(=O)OC(C)C (stereo unspecified),inactive
4,c1ccc2c(c1)CCCC2,inactive

# System: not listed separately
# Assay: qHTS assay to identify small molecule antagonists of the estrogen receptor beta (ER-beta) signaling pathway - cell viability counter screen (AID 1259382);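 also: HEK293T cells carrying ER-beta-UAS-bla reporter stimulated with estradiol; nearly all actives have a fitted effect of over 55% in size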
# Conditions: ER-beta-UAS-bla HEK293T viability, CellTiter-Glo luminescence, 16 h; series mostly up to 92.4 µM
# Procedure, shortened: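 ER-beta-UAS-bla HEK293T cells (2,000/well, 2% charcoal-stripped FBS) were pre-incubated 6 hr at 37C, then given compound plus 1nM final 17-beta-estradiol for 16 hr. Viability was read in the same wells by CellTiter-Glo luminescence after 30 min at room temperature.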
row,Structure (SMILES),outcome
1,ClCCOCCCl,inactive
2,CN(C)C(=O)Nc1cccc(C(F)(F)F)c1,inactive
3,CN(C)C(=O)C(c1ccccc1)c1ccccc1,inactive
4,Nc1ccc(N)cc1,inactive
5,O=S(=O)(O)OOS(=O)(=O)O,inactive
6,CC12CC1(C)C(=O)N(c1cc(Cl)cc(Cl)c1)C2=O (stereo unspecified),inactive
7,OCCCCO,inactive
8,COC(=O)Nc1cccc(OC(=O)Nc2cccc(C)c2)c1,inactive
9,N#Cc1cccc(C#N)c1,inactive
10,Nc1cc(Cl)cc(Cl)c1,inactive
11,CC(C)c1cccc(C(C)C)c1O,inactive
12,COP(=S)(OC)Oc1ccc(SC)c(C)c1,inactive
13,O=C(O)c1cc(Oc2ccc(C(F)(F)F)cc2Cl)ccc1[N+](=O)[O-],inactive
14,CSc1nnc(C(C)(C)C)c(=O)n1N,inactive
15,COc1cc(-c2ccc(N)c(OC)c2)ccc1N,inactive
16,O=C/C=C/c1ccccc1,inactive

row,Structure (SMILES),outcome
1,CCCCCCCCCCCCCCCCCC(=O)O,inactive
2,CC(=O)/C=C/c1ccccc1,inactive
3,Cc1ccccc1N,inactive
4,CN1C(=O)CCS(=O)(=O)C1c1ccc(Cl)cc1 (stereo unspecified),inactive
5,Cl[C@H]1OCCO[C@@H]1Cl,inactive
6,C[C@H]1C(=O)O[C@@H]2CCN3CC=C(COC(=O)[C@](C)(O)[C@]1(C)O)[C@H]23,inactive
7,[N-]=[N+]=CC(=O)OC[C@H](N)C(=O)O,inactive
8,Cc1ccc(N=C=O)cc1N=C=O,inactive
9,COC(C)(C)CCCC(C)C/C=C/C(C)=C/C(=O)OC(C)C (stereo unspecified),inactive
10,CCOP(=S)(OCC)Oc1ccc([N+](=O)[O-])cc1,inactive
11,c1ccc2c(c1)CCCC2,inactive
12,CNC(=O)Oc1cccc2ccccc12,inactive
13,Cc1ccc(N)cc1,inactive
14,CN(C)NC(=O)CCC(=O)O,inactive
15,O=[N+]([O-])c1cc([As](=O)(O)O)ccc1O,inactive
